This note sets out measurements from the supplement of paper PMC6897291.

This assay has as its system RIVA. The assay can be described thus: growth inhibition by drug alone (1 - RLU/untreated control) (fraction); higher = stronger inhibition. The following applies: 177Lu-lilotomab satetraxetan 0 ug/ml. The method, then: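 RIVA (RI-1) ABC-DLBCL cells were pretreated or not for 18 h with 0.5 ug/ml 177Lu-lilotomab satetraxetan (600 MBq/mg), washed and seeded (3000 cells/well) on 384-well plates pre-printed with the Selleck Cambridge Cancer Compound library. Viability was read by RealTime-Glo luminescence on days 3-6 after seeding. Effect = 1 - RLU/mean RLU of the 48 untreated no-drug control wells per plate; Bliss score = (M-E)/(1-Fa).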

As to `Cn1cc(C2=C(c3cn(C4CCN(Cc5ccccn5)CC4)c4ccccc34)C(=O)NC2=O)c2ccccc21`, the “growth inhibition by drug alone” value runs as follows: (10 nM, time (day): 3) -0.161; (10 nM, time (day): 4) -0.222; (10 nM, time (day): 5) -0.236; (10 nM, time (day): 6) -0.302; (100 nM, time (day): 3) -0.273; (100 nM, time (day): 4) -0.319. In addition, the “growth inhibition by drug alone” value (100 nM, time (day): 5) is -0.329 and the “growth inhibition by drug alone” value (100 nM, time (day): 6) is -0.414.
With `Cc1cc2c(C(C)C)c(O)c(O)c(C=O)c2c(O)c1-c1c(C)cc2c(C(C)C)c(O)c(O)c(C=O)c2c1O` [Gossypol], the “growth inhibition by drug alone” value (10 nM, time (day): 3) was -0.235; the “growth inhibition by drug alone” value (10 nM, time (day): 4) is -0.278; the “growth inhibition by drug alone” value (10 nM, time (day): 5) was -0.288; the “growth inhibition by drug alone” value (10 nM, time (day): 6) was -0.349; the “growth inhibition by drug alone” value (100 nM, time (day): 3) is -0.0878; the “growth inhibition by drug alone” value (100 nM, time (day): 4) was -0.143. For the same compound, the “growth inhibition by drug alone” value was -0.172 (100 nM, time (day): 5) and -0.216 (100 nM, time (day): 6).
For the compound `CC(C)[C@]12O[C@H]1[C@@H]1O[C@]13[C@]1(O[C@H]1C[C@H]1C4=C(CC[C@@]13C)C(=O)OC4)[C@@H]2O` [Triptolide], the “growth inhibition by drug alone” value was determined as 0.376 (10 nM, time (day): 3); 0.671 (10 nM, time (day): 4); 0.753 (10 nM, time (day): 5); 0.792 (10 nM, time (day): 6); 0.907 (100 nM, time (day): 3); 0.934 (100 nM, time (day): 4). Besides, the “growth inhibition by drug alone” value is, setting by setting: (100 nM, time (day): 5) 0.957; (100 nM, time (day): 6) 0.967.
Turning to `C[C@]12CCC(=O)C(O)=C1CC[C@@H]1[C@@H]2CC[C@]2(C)C(=O)CC[C@@H]12` [Formestane], the “growth inhibition by drug alone” value reads like this: (10 nM, time (day): 3) -0.227; (10 nM, time (day): 4) -0.249; (10 nM, time (day): 5) -0.286; (10 nM, time (day): 6) -0.391; (100 nM, time (day): 3) -0.322; (100 nM, time (day): 4) -0.306. Besides, the “growth inhibition by drug alone” value (100 nM, time (day): 5) was -0.36 and the “growth inhibition by drug alone” value (100 nM, time (day): 6) was -0.445.
On to `CC(=O)Nc1ccc(OC[C@](C)(O)C(=O)Nc2ccc([N+](=O)[O-])c(C(F)(F)F)c2)cc1` [Andarine (GTX-007)], for which the “growth inhibition by drug alone” value (10 nM, time (day): 3) was 0.017; the “growth inhibition by drug alone” value (10 nM, time (day): 4) was -0.0064; the “growth inhibition by drug alone” value (10 nM, time (day): 5) was -0.271; the “growth inhibition by drug alone” value (10 nM, time (day): 6) is -0.322; the “growth inhibition by drug alone” value (100 nM, time (day): 3) is -0.229; the “growth inhibition by drug alone” value (100 nM, time (day): 4) was -0.219. The “growth inhibition by drug alone” value was -0.21 (100 nM, time (day): 5) and -0.215 (100 nM, time (day): 6).
